# FadD28 FP inh: inhibitors of FadD28 bisubstrate probe binding, primary screen, biochemical, fluorescence polarization, single point; inhibition, % at 12.5 µM; hit rate 0.22% among 360,000; AID 588549, 2011; in the data active = inhibition above about 8.5%, passing the limit was not always enough
# TcdB inh: TcdB glycohydrolase inhibitors, primary screen, biochemical, single point, plate reader. inhibition, % at 9.99 µM. AID 652162, 2013. TcdB glycohydrolase enzymatic assay. hit rate 0.24% among 350,000; in the data active = inhibition above about 10%
# Target sequence (P18177 whole entry, looked up): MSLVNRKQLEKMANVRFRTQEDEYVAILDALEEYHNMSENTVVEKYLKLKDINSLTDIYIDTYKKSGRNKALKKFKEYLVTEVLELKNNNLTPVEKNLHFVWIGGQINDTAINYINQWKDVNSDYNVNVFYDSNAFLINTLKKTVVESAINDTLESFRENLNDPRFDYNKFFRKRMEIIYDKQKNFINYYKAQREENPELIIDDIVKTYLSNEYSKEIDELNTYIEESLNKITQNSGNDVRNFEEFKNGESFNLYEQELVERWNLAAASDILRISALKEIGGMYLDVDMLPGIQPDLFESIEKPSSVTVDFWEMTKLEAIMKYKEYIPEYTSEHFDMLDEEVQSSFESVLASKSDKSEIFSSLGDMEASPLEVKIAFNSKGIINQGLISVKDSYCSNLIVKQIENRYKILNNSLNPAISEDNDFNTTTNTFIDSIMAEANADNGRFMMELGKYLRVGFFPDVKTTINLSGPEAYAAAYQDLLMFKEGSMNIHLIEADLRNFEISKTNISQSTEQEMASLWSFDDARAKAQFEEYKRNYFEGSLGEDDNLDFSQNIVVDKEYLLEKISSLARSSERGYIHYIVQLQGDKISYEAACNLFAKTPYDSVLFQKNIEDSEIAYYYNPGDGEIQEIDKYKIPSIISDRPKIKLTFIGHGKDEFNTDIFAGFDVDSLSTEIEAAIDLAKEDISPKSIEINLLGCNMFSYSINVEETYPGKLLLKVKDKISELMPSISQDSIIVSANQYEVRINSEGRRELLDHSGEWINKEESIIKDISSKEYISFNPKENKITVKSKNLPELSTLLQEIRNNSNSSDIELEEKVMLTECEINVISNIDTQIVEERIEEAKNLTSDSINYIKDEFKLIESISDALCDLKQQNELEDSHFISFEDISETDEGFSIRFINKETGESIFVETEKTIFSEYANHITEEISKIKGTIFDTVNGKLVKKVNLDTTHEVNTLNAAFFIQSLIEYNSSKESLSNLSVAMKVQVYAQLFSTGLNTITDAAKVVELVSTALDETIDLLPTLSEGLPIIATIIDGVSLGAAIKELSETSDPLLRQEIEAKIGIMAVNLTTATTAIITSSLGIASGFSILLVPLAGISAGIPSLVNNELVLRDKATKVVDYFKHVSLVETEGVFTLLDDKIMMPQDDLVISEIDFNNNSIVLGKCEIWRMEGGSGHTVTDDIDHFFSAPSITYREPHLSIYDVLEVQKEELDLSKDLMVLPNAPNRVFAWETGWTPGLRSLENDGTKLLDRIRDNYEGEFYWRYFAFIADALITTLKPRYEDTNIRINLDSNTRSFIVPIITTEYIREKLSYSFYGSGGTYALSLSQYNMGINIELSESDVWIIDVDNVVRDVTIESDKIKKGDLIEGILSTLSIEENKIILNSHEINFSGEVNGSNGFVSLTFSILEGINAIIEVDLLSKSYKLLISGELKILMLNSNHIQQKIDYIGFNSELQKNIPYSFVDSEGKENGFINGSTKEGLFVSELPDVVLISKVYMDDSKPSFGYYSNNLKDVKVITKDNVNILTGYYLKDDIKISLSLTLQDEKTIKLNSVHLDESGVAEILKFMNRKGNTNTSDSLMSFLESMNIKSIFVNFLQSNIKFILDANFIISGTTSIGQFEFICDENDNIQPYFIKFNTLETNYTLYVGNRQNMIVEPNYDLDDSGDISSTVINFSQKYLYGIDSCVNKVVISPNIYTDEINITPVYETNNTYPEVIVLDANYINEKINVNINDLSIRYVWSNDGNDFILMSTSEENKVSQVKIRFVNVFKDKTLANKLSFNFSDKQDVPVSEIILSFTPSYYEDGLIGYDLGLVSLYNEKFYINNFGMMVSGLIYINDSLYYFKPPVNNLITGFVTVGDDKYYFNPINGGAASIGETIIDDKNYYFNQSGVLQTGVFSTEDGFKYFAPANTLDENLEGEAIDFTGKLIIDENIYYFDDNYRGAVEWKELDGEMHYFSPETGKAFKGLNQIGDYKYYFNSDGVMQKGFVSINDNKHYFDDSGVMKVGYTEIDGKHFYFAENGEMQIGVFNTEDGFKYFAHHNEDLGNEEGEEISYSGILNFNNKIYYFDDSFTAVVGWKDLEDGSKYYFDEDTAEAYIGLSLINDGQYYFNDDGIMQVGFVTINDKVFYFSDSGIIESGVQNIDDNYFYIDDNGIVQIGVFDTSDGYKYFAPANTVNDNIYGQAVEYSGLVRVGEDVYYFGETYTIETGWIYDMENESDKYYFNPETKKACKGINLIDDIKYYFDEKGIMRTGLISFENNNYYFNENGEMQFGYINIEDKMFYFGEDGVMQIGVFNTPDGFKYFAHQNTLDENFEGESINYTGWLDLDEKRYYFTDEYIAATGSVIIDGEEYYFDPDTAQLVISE
# Vc quorum ag: inducers of Vibrio cholerae quorum light production without autoinducers, primary screen, BH1578 luxS cqsA deficient, single point; activation, % at 18.7 µM; hit rate 0.16% among 350,000; V. cholerae BH1578 lux reporter, luminescence, 6 h; in the data active = activation mostly above about 9.7%, no sharp cut-off
# Mtb BioA inh: M. tuberculosis BioA enzyme inhibitors, primary screen, biochemical, plate reader, single point, HTS; 7,8-diaminopelargonic acid synthase BioA (Mycobacterium tuberculosis); purified M. tuberculosis BioA enzyme; inhibition, % at 9.99 µM; hit rate 0.096% among 360,000; in the data active = inhibition above about 40%
# An asterisk follows results filed as active; i = inactive; ? = inconclusive; / = not tested or not shown; + = active, no number. In the library only some 0.54% were active in any assay of this set; here they are far more common.
SMILES,FadD28 FP inh,TcdB inh,Vc quorum ag,Mtb BioA inh
COC(=O)Cc1ccc(NC(=S)NCc2ccc(OC)cc2)cc1,0.4,23.2*,0.1,2.5
O=C(NC(=S)NNS(=O)(=O)c1ccccc1)c1cccnc1,-0.9,10.8*,-0.1,/
COc1cc(/C=C/C(=O)OCC(=O)NC(=O)NC(C)(C)C)ccc1O,0.2,16.1*,-0.4,-1.1
CO[C@@]12[C@H](COC(N)=O)C3=C(C(=O)C(C)=C(N)C3=O)N1C[C@@H]1N[C@@H]12,-3.2,0.6,58.1*,0.9
CC1Oc2cc3c(-c4c(O)cc(O)c5c(O)c6c(cc45)OC(C)C(C)C6=O)c(O)cc(O)c3c(O)c2C(=O)C1C (configuration not stated),31.3*,/,-0.4,-0.3
C[C@@H]1CN([C@H](C)CO)C(=O)c2cccc(NC(=O)Nc3ccc4c(c3)OCO4)c2O[C@@H]1CN(C)S(=O)(=O)c1ccccc1,/,-0.3,/,0.0
COCC(=O)N[C@@H]1C=C[C@@H](CC(=O)N2CCCCC2)O[C@H]1CO,/,-1.1,/,0.9
C[C@H](CO)N1C[C@H](C)[C@@H](CN(C)C(=O)Nc2ccc(F)cc2)Oc2ccc(NC(=O)CCCCCC(=O)Nc3ccccc3N)cc2C1=O,/,-0.4,/,/
O=c1cc(-c2ccccc2Cl)oc2c(NS(=O)(=O)c3cc(Cl)cc(Cl)c3O)ccc(O)c12,13.0*,/,-0.1,1.6
CN(C)CC(=O)N1[C@@H](C#N)[C@H](c2ccc(-c3ccccc3F)cc2)[C@@H]1CO,/,-2.1,/,-1.0
O=C(N[C@@H]1CC[C@H](CCn2cc(-c3ccccc3)nn2)O[C@@H]1CO)c1cnccn1,/,1.4,/,7.8
CCC(C)/C=C(C)/C=C/C1=CC2=C(Cl)C(=O)C(C)(OC(C)=O)C(=O)C2=CO1 (configuration not stated),?,/,1.2,3.4
COc1ccc(-c2ccc3c(c2)[C@H]2[C@H](CCN2C(=O)CN2CCOCC2)[C@@H](CO)N3)cc1,/,14.5*,/,-1.4
Cn1ncc2c(Nc3ccc(Cl)cc3)ncnc21,-3.3,2.5,-2.4,2.6
Cc1ccc(NC(=O)CN2C(=O)S/C(=C\c3cc(C)n(C)c3C)C2=O)cc1,-1.8,/,-0.4,-0.4
COc1ccc(C(=O)NCCc2c[nH]c3ccccc23)cc1S(=O)(=O)N1CCCCC1C (configuration not stated),61.6*,2.3,i,5.7
CCOC(=O)Cn1cc(C(=O)c2ccco2)c2ccccc21,15.0*,/,i,3.9
COc1ccc(N=C(C)C2=C(O)c3ccccc3C2=O)cc1,1.4,/,-0.1,-1.8
COc1cc(OC)c(OC)cc1/C=C/c1ccnc2ccccc12,-1.9,18.7*,/,/
O=C1NC(=S)S/C1=C\C=C\c1ccc([N+](=O)[O-])o1,13.8*,0.1,13.7,1.7
Cc1ccc(SCCC(=O)N/N=C/c2cccnc2)cc1,-4.9,10.3*,-0.3,/
O=C(C[C@@H]1C=C[C@H](NC(=O)Cc2cccnc2)[C@H](CO)O1)Nc1ccc(-c2ccccc2)cc1,/,0.1,/,/
Cc1ccc(-n2c(SCC(=O)O)nc3c(sc(=S)n3-c3ccc(C)c(C)c3)c2=O)cc1,0.0,30.2*,i,-2.3
CC(=NCCCN(C)C)C1=C(O)c2ccccc2C1=O,-1.7,/,16.7*,-0.3
Cc1ccc(C(=O)O)cc1-c1ccc(/C=C2\SC(=O)N(CC(=O)Nc3ccccc3)C2=O)o1,17.5*,-0.6,-0.1,-3.8
SMILES,FadD28 FP inh,TcdB inh,Vc quorum ag,Mtb BioA inh
CCOc1cc(C)nc(NCc2ccccc2)n1,-2.1,/,i,0.4
CN(C)CC(=O)Nc1ccc2c(c1)[C@@H]1C[C@H](CC(=O)NCc3ccccc3F)O[C@@H](CO)[C@@H]1O2,/,/,/,-0.9
COCCn1c(NC(=S)NC(=O)C2CC2)cc(=O)[nH]c1=O,-0.2,23.0*,-3.3,-3.3
CC(=O)c1ccc(C(=O)N(C)C2CCCN(Cc3ccccc3F)C2)s1 (configuration not stated),-2.7,2.1,-0.4,75.3*
COc1cccc2c1C(=O)c1c(O)c3c(c(O)c1C2=O)C[C@@](O)(C(=O)CO)C[C@@H]3O[C@H]1C[C@H](N)[C@@H](O)[C@H](C)O1,64.4*,/,-2.8,-11.3
O=C1NC(=S)NC1=Cc1ccc(O)cc1,0.8,16.4*,0.0,0.3
COc1ccc(C2CC(=O)Oc3cc(C)cc(C)c32)cc1 (configuration not stated),-2.3,2.0,i,1.0
O=C(C[C@@H]1CC[C@H]2[C@@H](COC[C@H](O)CN2Cc2ccc(Cl)cc2)O1)NCc1cccc(F)c1,/,0.6,/,1.2
N#CC1(NC(=O)COC(=O)C2=COCCO2)CCCCC1,18.0*,-0.4,-5.0,1.6
c1ccc(OCc2nnc3n2N=C(c2ccccc2)CS3)cc1,-0.8,2.6,0.1,/
O=C(O)c1cccnc1Sc1ccccc1Cl,-3.8,0.0,-2.3,5.1
Cc1cscc1-c1nc(NCC2CC2)nc2ccsc12,1.4,10.6*,4.5,0.3
C[C@H](CO)N1C[C@H](C)[C@H](CN(C)C)Oc2ccc(NS(=O)(=O)c3cccs3)cc2C1=O,/,-0.3,/,1.4
CC(=O)Nc1ccc(S(=O)(=O)Nc2nc3ccccc3nc2Nc2ccc(S(N)(=O)=O)cc2)cc1,1.6,/,-1.7,-1.1
COc1ccc(S(=O)(=O)N(C)C[C@@H]2OCCCC[C@H](C)Oc3ccc(NC(=O)C4CCCCC4)cc3C(=O)N([C@H](C)CO)C[C@H]2C)cc1,/,-0.7,/,-0.7
CC(=O)N1CC[C@@H]2[C@@H](CO)Nc3ccc(-c4ccccc4)cc3[C@@H]21,/,10.9*,/,13.1
COc1cc2[nH]c(=S)n(NC(=O)c3ccccc3)c(=O)c2cc1OC,-2.2,/,+,-0.6
CCn1c(SCC(=O)c2cc(C)ccc2C)nc2cc(S(=O)(=O)N3CCOCC3)ccc21,-3.0,0.4,-0.7,-0.1
CC(=O)Nc1cccc2c1C(=O)N(c1ccc(C)cc1)C2=O,-2.8,/,16.7*,-0.7
CO[C@@H]1CN(C)C(=O)c2ccc(NC(C)=O)cc2OC[C@H](C)N(C(=O)CC2CC2)C[C@@H]1C,/,/,/,-1.2
CC(C)(C)C(=O)Nc1ccc(C(=O)Nc2cccc(Oc3ccc(C(=O)O)c(C(=O)O)c3)c2)cc1,-4.0,0.4,-0.7,0.1
Cc1noc(C)c1S(=O)(=O)N(C)C[C@H]1Oc2ccc(NC(=O)Nc3ccc(C(F)(F)F)cc3)cc2CC(=O)N([C@@H](C)CO)C[C@H]1C,/,/,/,-0.3
CO[C@@H]1CN(C)C(=O)c2ccc(NS(=O)(=O)c3ccccc3)cc2OC[C@H](C)N(C(=O)NC(C)C)C[C@H]1C,/,0.1,/,-0.8
O=C(CN1C(=O)NC2(CCCc3ccccc32)C1=O)NCc1cccs1 (configuration not stated),-1.0,15.0*,i,3.4
S=c1nc[nH]c2c1sc1nc(-c3ccccc3)c3c(c12)CCCC3,15.2*,1.1,i,/
SMILES,FadD28 FP inh,TcdB inh,Vc quorum ag,Mtb BioA inh
CC(OC(=O)C1=COCCO1)C(=O)c1ccc(Br)cc1 (configuration not stated),-1.0,13.8*,i,-0.4
COc1ccc(S(=O)(=O)N[C@H]2CC[C@H](CCn3cc(-c4ccccc4F)nn3)O[C@@H]2CO)cc1,/,0.0,/,8.1
Cc1cccc(-c2ccc([C@H]3[C@H](CO)N4C(=O)CN(C(=O)NC5CCCCC5)C[C@@H]34)cc2)c1,/,0.5,/,/
Cc1ccc(NC(=O)CN2C(=O)S/C(=C\c3cc(C)n(-c4cccc(C(=O)O)c4)c3C)C2=O)cc1,43.3*,0.8,-0.4,/
Cc1cn2c(N)c(/C=C3\C=Nc4ccccc43)c(=O)nc2s1,-3.7,0.4,-1.7,/
O=C(CN1C(=O)NC2(CCCc3ccccc32)C1=O)NCC(F)(F)F (configuration not stated),-0.9,-0.6,i,/
